{"source": "paper PMC5540273", "about": "(PLoS ONE, 2017)", "note": "pKd: −log10 of the molar value.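 Further: kd values determined as follow-up on hits from a single-replicate KINOMEscan panel screen.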"}
{"test_system": "TGFBR1"}
{"compound": "Cc1cccc(-c2nc(C)cc(Nc3ccncc3)n2)n1", "note": "[GSK257997]", "pKd": 6.70}
{"compound": "Cl.c1ccc(-c2n[nH]cc2-c2ccnc(-c3ccc(CN4CCOCC4)cc3)c2)nc1", "note": "[GW776245]", "pKd": 6.82}
{"compound": "Cc1ccc(-c2cc(-c3c[nH]nc3-c3ccccn3)ccn2)cc1", "note": "[GW684088]", "pKd": 6.59}
{"test_system": "TGFBR2"}
{"compound": "Cc1cccc(-c2nc(Nc3ccncc3)c3ccccc3n2)n1", "note": "[GW855857]", "pKd": 6.54}
{"compound": "Cc1csc(-c2nc(Nc3ccncc3)c3ccccc3n2)n1", "note": "[GW869640]", "pKd": 6.60}
{"compound": "Cl.c1ccc(-c2n[nH]cc2-c2ccnc(-c3ccc(CN4CCOCC4)cc3)c2)nc1", "note": "[GW776245]", "pKd": 6.68}
